PNC inhibitor: inhibitors of perinucleolar compartment assembly. 140,000 tested, 3.1% active. PC3M PTB-GFP, PNC prevalence imaging, 16 h; active compounds read low. AID 2417. activity change (PNC), negative = inhibition, % at 10 µM;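 active means readout at or below -70, meaning at least 70% loss of cells showing the perinucleolar compartment, a nuclear body marking cancer cells; inconclusive means readout between -30 and a set limit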
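Read-out is percentage of cells bearing a perinucleolar compartment, from automated 20x imaging of fixed, Hoechst-stained PC3M PTB-GFP cells. Cells were seeded 4 h, then exposed 16 h to compound (23 nl of library stock) in duplicate plates.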
ALDH1A1 inh: blocks purified human ALDH1A1 activity. P00352. Purified ALDH1A1, NADH fluorescence, propionaldehyde substrate. Potency, µM (series often up to 75.3 µM), usual class: inhibitors. 220,000 tested, 7.3% active. AID 1030; active means well fitted inhibition curve with a large enough effect, not every such curve was filed as active; inconclusive means small, poorly fitted or top-dose-only effect, or another doubt; inactive means no such curve, though single readings can be large or run the other way
IMPase cell inh: membrane-permeable compound that blocks inositol monophosphatase. inhibition (IP1 accumulation), % at 46.1 µM. CHO-M1 cells, IP1 accumulation, HTRF TR-FRET ratio. 120,000 tested, under 10 active; active means well fitted curve in the direction sought with a large enough effect in the signal ratio, not every such curve was filed as active; inconclusive means small, poorly fitted or top-dose-only effect, or a change in a side signal; inactive means no such curve, though single readings can be large or run the other way; the % refers to the signal ratio;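 further: cells stimulated with carbachol in lithium chloride buffer; higher means more IMPase inhibition seen as more IP1 and lower FRET ratio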
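The IP-One HTRF competitive assay in carbachol-stimulated CHO-M1 cells quantifies cellular IP1. Compounds spanned up to 46 uM final, and activity is expressed as AC50 from concentration-response fits of the ratio and donor data.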
HPGD block: inhibitors of human 15-hydroxyprostaglandin dehydrogenase (HPGD) | P15428 | purified HPGD, NADH fluorescence kinetic, PGE2 substrate | Potency, µM, usual class: inhibitors | 150,000 tested, 4.3% active | AID 894; active means well fitted inhibition curve with a large enough effect, not every such curve was filed as active; inconclusive means small, poorly fitted or top-dose-only effect, or another doubt; inactive means no such curve, though single readings can be large or run the other way
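NADH formation kinetics: reaction with 30 uM PGE2 and 1 mM NAD+ (final), 20 nM enzyme, Tris-HCl pH 8 with Tween 20, after 15 min compound preincubation at room temperature. Fluorescence change, last versus first of five reads.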
IMPase Li cell: membrane-permeable IMPase blocker, potentiated with lithium. CHO-M1 cells, IP1 TR-FRET (IP-One), carbachol + lithium. Potency, µM (doses to about 59.4 µM), hits mostly inhibitors. 210,000 tested, 0.35% active. AID 1457;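 further: IP1 builds up when IMPase is blocked and the TR-FRET signal falls; nearly all actives have a fitted effect of over 50% in size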
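CHO cells stably expressing M1 receptor (2000/well) were cultured 16–30 h, then exposed to compounds with a small lithium addition for 30 min at 37C. IP1 was measured by TR-FRET competition; AC50 from Hill fits.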
12-hLO inh: 12-hLO (ALOX12) enzyme inhibition. 150,000 tested, 0.12% active. Potency, µM (series often up to 57.1 µM), usual class: inhibitors. purified 12-hLO, xylenol orange hydroperoxide absorbance. P18054; further: nearly all actives have a fitted effect of over 55% in size
Target sequence (P18054 whole entry, looked up): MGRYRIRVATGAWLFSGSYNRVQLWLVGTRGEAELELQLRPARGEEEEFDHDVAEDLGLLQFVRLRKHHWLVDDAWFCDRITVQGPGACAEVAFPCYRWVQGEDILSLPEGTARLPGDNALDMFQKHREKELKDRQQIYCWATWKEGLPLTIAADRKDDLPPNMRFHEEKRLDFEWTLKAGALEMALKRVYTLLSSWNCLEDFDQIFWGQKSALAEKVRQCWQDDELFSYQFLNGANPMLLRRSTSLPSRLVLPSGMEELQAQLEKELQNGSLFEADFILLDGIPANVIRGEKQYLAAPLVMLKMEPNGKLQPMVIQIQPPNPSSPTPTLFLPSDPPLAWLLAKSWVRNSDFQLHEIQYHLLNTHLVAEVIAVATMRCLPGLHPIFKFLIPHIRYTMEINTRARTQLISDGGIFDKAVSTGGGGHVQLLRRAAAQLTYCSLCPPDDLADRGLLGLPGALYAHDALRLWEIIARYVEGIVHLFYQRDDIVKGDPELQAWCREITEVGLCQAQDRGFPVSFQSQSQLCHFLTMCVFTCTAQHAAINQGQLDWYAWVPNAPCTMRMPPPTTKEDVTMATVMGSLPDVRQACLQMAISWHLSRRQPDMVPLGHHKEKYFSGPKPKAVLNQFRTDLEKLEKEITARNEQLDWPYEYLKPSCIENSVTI
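Lipoxygenase turnover measured by absorbance at 573 and 405 nm after Fe-XO development. Human 12hLO 150 nM, arachidonate 40 uM, pH 7.0 Hepes buffer with detergent; 15 min compound preincubation, 30 min reaction.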
A number is an active result; - = inactive; ? = inconclusive; . = not tested or not shown; [ ] = dose if it differs, or a comment. Compounds with a hit are over-represented: about 11% of the library has one in this group of screens. Unless noted, the call rests on the fitted dose curve; in most records, active means well fitted curve in the direction sought with a large enough effect; inconclusive means small, poorly fitted or top-dose-only effect, or another doubt; inactive means no such curve, though single readings can be large; an effect the other way counts as inactive or inconclusive.

SMILES | PNC inhibitor | ALDH1A1 inh | IMPase cell inh | HPGD block | IMPase Li cell | 12-hLO inh
c1ccc(C[n+]2c(-c3ccccc3)csc2Nc2ccccc2)cc1 | - | ? | - | - | - | -
CCOc1ccc(OCC)c(S(=O)(=O)N2CCOCC2)c1 | . | - | . | . | - | .
CCc1ccc(C2C(C#N)=C(N)SC(N)=C2C#N)s1 | - | ? | - | 28µM | - | ?
Cc1ccc(C)c(OCC(=O)Nc2ccc(S(=O)(=O)Nc3onc(C)c3C)cc2)c1C | . | . | - | . | . | .
CC[C@H](NC(=O)c1c(C)c(-c2ccccc2)nc2ccccc12)c1ccccc1 | . | 5µM | - | - | - | -
COc1cc(C2NC(=O)C(C#N)=C(S)N2c2ccc(C)cc2)ccc1OC(C)C (stereo unspecified) | ? | - | - | 25µM | - | ?
CC(C)OCC(O)CS(=O)(=O)Cc1ccccc1 (stereo unspecified) | - | - | - | 13µM | - | -
O=C(Nc1cccc(C(=O)N2CCN(c3cccc(Cl)c3)CC2)c1)c1ccccc1 | . | - | . | . | - | .
CC1(C)CC=C(O[Si](C)(c2ccccc2)c2ccccc2)CC1 | . | - | . | - | - | .
N#Cc1ccc(CN2CC[C@@]3(CCCN(C(=O)c4cnccn4)C3)C2)cc1 | . | - | . | - | - | -
O=C(COc1ccc(F)cc1)NNC(=O)c1cc2ccccc2oc1=O | -88 | - | . | - | - | -
Cc1cc(-c2n[nH]c(=S)o2)c(C)n1-c1ccccc1 | ? | 3.55µM | - | - | - | -
O=C(Nc1nccs1)c1sc2ccccc2c1Cl | - | - | - | 13µM | - | -
CCOc1cc(/C=N/O)cc(Cl)c1OC | - | - | - | - | - | -
O=C(COc1ccc([N+](=O)[O-])cc1)Nc1cccc2cccnc12 | . | . | - | . | . | .
Clc1ccc(CSc2ncnc3c2ncn3[C@@H]2CCCCO2)cc1 | . | -[13.5 µM] | . | - | - | -[11.4 µM]
CCC[C@@H]1C[C@@]1(CCC)C(NC(=O)c1ccccc1)c1cccc(Cl)c1 (stereo partly specified) | . | - | . | - | - | -
COCOc1cc(OC)ccc1C(=O)/C=C/c1cccc(C(F)(F)F)c1 | . | - | . | - | - | .
O=C(CSc1nc2ccc(NC(=O)C3CCCCC3)cc2s1)NCC1CCCO1 (stereo unspecified) | - | - | . | 28µM | - | -
COc1ccc(/C=N/NC(=O)C(=O)N2CCCC2)cc1OC | - | - | . | 32µM | - | -
C=CCn1c(SCC(=O)c2ccccc2)nnc1-c1cc2ccccc2o1 | ? | ? | - | 14.1µM | - | -
CCC(=O)O[C@@H]1[C@H](C)O[C@H](O[C@H]2[C@@H](N(C)C)[C@H](O)[C@@H](O[C@@H]3[C@@H](CC=O)C[C@@H](C)[C@@H](O)/C=C\C=C/C[C@@H](C)OC(=O)C[C@@H](OC(=O)CC)[C@H]3OC)O[C@H]2C)C[C@]1(C)O | . | - | - | - | - | -
Cc1ccc2cc3cc(C(=O)NCCN4CCOCC4)oc3nc2c1 | -100 | ? | - | ? | - | -
Brc1ccc2[nH]c3nc(SCCN4CCOCC4)nnc3c2c1 | . | ? | . | . | - | .
CC(=O)Nc1ccc(OS(=O)(=O)c2ccc([N+](=O)[O-])cc2)cc1 | . | 25µM | . | . | - | .
SMILES | PNC inhibitor | ALDH1A1 inh | IMPase cell inh | HPGD block | IMPase Li cell | 12-hLO inh
COC(=O)c1c(-c2ccc(C)cc2)csc1NC(=S)NC(=O)c1cc(OC)cc(OC)c1 | - | 20µM | - | - | - | -
NC(=O)C1(N2CCCCC2)CCN(CC(=O)Nc2ccccc2-c2ccccc2)CC1 | ? | 3.98µM | ? | - | - | -
CCN(CC)CCNC(=O)c1cc(Br)c(N)cc1OC | . | - | - | - | - | -
O=c1c2ccccc2nc(-c2ccccc2)n1CCN1CCOCC1 | - | 13µM | - | - | - | -
COCCCNC(=O)Cc1coc2ccc3ccccc3c12 | . | - | . | . | - | .
CCN(CC(=O)NCc1cccs1)S(=O)(=O)c1cccc(C(C)=O)c1 | -83.0 | - | - | - | - | -
COc1ccc(CCN(C)CCCN2CCc3cc(OC)c(OC)cc3CC2=O)cc1OC | . | - | . | - | - | -[0.00818 µM]
Cc1ccsc1C(=O)OCC(=O)NCc1ccc2c(c1)OCO2 | - | - | - | 13µM | - | -
O=[N+]([O-])c1cc(-c2ccc(C(=S)N3CCOCC3)o2)ccc1Cl | . | 4µM | . | . | - | .
CC(OC(=O)c1nn(C)c(=O)c2ccccc12)C(=O)NCc1ccc2c(c1)OCO2 (stereo unspecified) | - | ? | - | 20µM | - | -
Cc1ccc(OCCC(=O)Nc2ccc(F)c(Cl)c2)cc1 | - | - | - | - | - | -
CCOC(=O)c1nn(-c2ccc(F)cc2)c(-c2ccccc2)c1C(=O)c1ccccc1 | - | 11µM | - | - | - | -
CC1C[C@@]2(NC(=O)NC2=O)C(C)CN1C (stereo partly specified) | -100 | - | - | - | - | -
COc1cccc(-c2nc(N3CCN(C)CC3)c3ccccc3n2)c1 | . | - | . | . | ? | .
CC(=O)Nc1ccccc1OCC(=O)c1ccc2c(c1)OCO2 | - | - | - | . | . | -
CNC(=O)[C@H](C)[C@@H]1C[C@@]1(C)[C@@H](NC(=O)OCc1ccccc1)c1ccccc1 | - | - | . | - | - | -
CC(=O)c1cc(F)c(N2CCCC2)cc1C | - | - | - | - | - | -
CC(C)NC(=O)N1CC2(CCN(C(=O)c3ccco3)CC2)C1 | . | ? | . | - | - | -
CCOc1ccc(N(CC(=O)NCC2CCCO2)S(=O)(=O)c2ccc(SC)cc2)cc1 (stereo unspecified) | ? | 4µM | - | - | - | -
CN(C)c1ncc2nc(-c3ccccc3)c(=O)n(C)c2n1 | . | ? | . | . | - | .
CC(=O)Nc1ccc(C(=O)CSc2nnnn2C2CCCC2)cc1 | . | 15.8µM | . | . | - | .
COc1ccc(Cn2nnc3c(=O)[nH]c(C4CCCN(C(=O)c5ccccc5)C4)nc32)cc1 (stereo unspecified) | - | - | - | 13µM | - | -
Cc1cc(C)nc(NC(=O)COc2ccc(Cl)cc2)c1 | . | -[13.5 µM] | . | - | - | -[11.4 µM]
COc1ccccc1CNC(=O)c1cccc(C)c1[N+](=O)[O-] | - | - | - | 18µM | - | -
N#Cc1c(Cl)nsc1NN | . | 22.4µM | . | . | - | .
O=C(c1cc(-c2cccnc2)nc2ccc(Br)cc12)N1CCN(c2ncccn2)CC1 | ? | - | - | 16µM | 11µM | -
COc1ccc(S(=O)(=O)NCCSCc2ccco2)cc1OC | - | ? | - | - | - | -

Screening data from PubChem BioAssay.
